Results as given in PubChem BioAssay (Tox21).
Where “and” joins values, the source holds several entries; their conditions need not be identical. Equal entries are not always repeated. Records with an inconclusive call do not appear. Entries that show only a call come without a potency. A structure can be active in one record and inactive in another. Calls of active or inactive are those of the source. Calls follow the shape of the dose curve; as a rule, active = well fitted activation curve with a large enough effect in the repeat runs; inconclusive = weak or mixed curves; inactive = no such curve, though single readings can be large or run the other way.

Target: Nuclear receptor subfamily 1 group I member 2 (Homo sapiens) (UniProt O75469)
Test: Human pregnane X receptor (PXR) small molecule agonists, qHTS assay (AID 1346982); also: nearly all actives have a fitted effect of over 35% in size
Settings: PXR-Luc HepG2, CYP3A4 luciferase reporter, 24 h; series mostly up to 92.4 µM
Text: National Center for Advancing Translational Sciences [NCATS]
NIH Chemical Genomics Center [NCGC]
U.S. Environmental Protection Agency [EPA]
National Institutes of Environmental Health Sciences [NIEHS]
National Toxicology Program [NTP]
The human pregnane X receptor (hPXR) regulates the expression of several drug metabolizing enzymes and induction of these proteins is a major mechanism for developing drug resistance in cancer. One such key enzyme catalyzing the drug metabolism is cytochrome P450 3A4 (CYP3A4). Changes in CYP3A4 expression affect drug metabolism, thereby reducing the therapeutic efficacy and altering toxicological response to a drug and which finally causes adverse drug interaction. To screen Tox21 libraries for compounds that activate hPXR-mediated CYP3A4 gene expression, PXR-Luc HepG2 cells were used.
PXR-Luc HepG2 cells were dispensed at 2,000 per well in 5uL of assay medium containing 5% charcoal-stripped FBS into white solid bottom 1536-well plates (Corning Life Sciences, Corning, NY) using a Multidrop Combi (Thermo Scientific, Waltham, MA) dispenser. The assay plates were incubated at 37 C and 5% CO2 for 5hr, and then 23nL of compounds dissolved in DMSO and positive control were transferred using a Pintool station (Wako, San Diego, CA). The assay plates were incubated at 37C and 5% CO2 for 24hr. For luciferase read, 4uL of ONE-Glo reagent (Promega Corporation, Madison, WI) was added to each well of the assay plates using Flying Reagent Dispenser (FRD, Aurora Discovery, San Diego, CA) and incubated the assay plates at room temperature for 30min. The luminescence signal was quantified using a ViewLux plate reader (Perkin Elmer, Shelton, CT).
Potency is read from the fitted curve at half-maximal effect.

Nuclear receptor subfamily 1 group I member 2 (Homo sapiens), sequence (O75469 whole entry, looked up): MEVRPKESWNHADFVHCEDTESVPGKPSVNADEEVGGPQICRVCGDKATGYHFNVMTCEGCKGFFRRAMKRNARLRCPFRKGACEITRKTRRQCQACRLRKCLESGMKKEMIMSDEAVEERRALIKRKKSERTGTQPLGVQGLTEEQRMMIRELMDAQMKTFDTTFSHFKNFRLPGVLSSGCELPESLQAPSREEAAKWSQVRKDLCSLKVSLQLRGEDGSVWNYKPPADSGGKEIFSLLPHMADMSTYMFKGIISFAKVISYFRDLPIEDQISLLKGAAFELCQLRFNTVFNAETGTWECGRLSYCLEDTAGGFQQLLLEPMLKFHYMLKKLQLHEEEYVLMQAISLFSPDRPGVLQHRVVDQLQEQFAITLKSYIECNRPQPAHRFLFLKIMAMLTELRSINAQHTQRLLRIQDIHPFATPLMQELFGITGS

SMILES	activation	Potency
CCC(=O)CC(C)CC (stereo not given)	2.33% [at 0.349 µM] (inactive)	
C#CC(O)CCC (stereo not given)		inactive
CCCC(O)C(O)CO (stereo not given)		inactive
CCOC(=O)CN		inactive
CC(C)(C)c1cc(/C=C2\SC(=N)NC2=O)cc(C(C)(C)C)c1O		30.6 µM (active)
CCCCCCCCCCCCCOP(=O)(O)O		inactive
O=C[C@H](O)[C@H](O)[C@H](O)CO		inactive
Clc1ccc(C(c2ccccc2Cl)C(Cl)Cl)cc1 (stereo not given)		10.9 µM (active)
CC1=C(/C=C/C(C)=C/C=C/C(C)=C/C(=O)Nc2ccc(O)cc2)C(C)(C)CCC1		19.8 µM (active) and inactive
CCCN(CCc1cccs1)[C@H]1CCc2c(O)cccc2C1		inactive
CCC(C)c1cc([N+](=O)[O-])cc([N+](=O)[O-])c1OC(=O)OC(C)C (stereo not given)		61.1 µM (active)
CC(C)c1cccc(C(C)C)c1N1C(=O)c2ccc(O)cc2C1=O		27.3 µM (active)
O=C(O)Cc1ccc(OCCNC[C@H](O)c2ccccc2)cc1		inactive
CC(=O)Oc1ccc(C2(c3ccc(OC(C)=O)cc3)C(=O)Nc3ccccc32)cc1		inactive
CCc1c(Br)c(Br)c(Br)c(Br)c1Br		inactive
CCCCCCCCCCc1ccccc1		inactive
C/C=C/c1ccc(OC)c(OC)c1		inactive
CN(C)CCOC(c1ccccc1)c1ccccc1 (tested in a mixture with another compound)		61.6 µM (active)
Clc1cccnc1		inactive
S=C(SSSSSSC(=S)N1CCCCC1)N1CCCCC1	19.2% [at 19 µM] (inactive)	

SMILES	activation	Potency
CC1=CCC(=O)O1		inactive
CC1CNCC(C)O1 (stereo not given)		inactive
CC(COC(=O)c1ccccc1)OC(=O)c1ccccc1 (stereo not given)		inactive
C=C(c1ccc(C(=O)O)cc1)c1cc2c(cc1C)C(C)(C)CCC2(C)C		inactive
CCCCCCCC/C=C\CCCCCCCC(=O)OCCOC(=O)CCCCCCC/C=C\CCCCCCCC		71.2 µM (active)
CSc1ccc2c(c1)N(CCC1CCCCN1C)c1ccccc1S2 (stereo not given)		9.65 µM (active) and 5.96 µM (active)
COc1nccnc1CC(C)C		inactive
CCCCCCS		inactive
OCCC(O)CO (stereo not given)		inactive
CCN=C1C=CC(=C(c2ccc(N(CC)CC)cc2)c2ccc(N(CC)CC)cc2)c2ccccc21		0.0242 µM (active)
CC(=O)C=O		inactive
CCCCCCCCCCCCCCCC		inactive
O=C1OC(OC(=O)c2cccnc2Nc2cccc(C(F)(F)F)c2)c2ccccc21 (stereo not given)		inactive
CC(C)(C)c1n[nH]c(=O)n(N)c1=O		inactive
C(=C/c1ccccc1)/c1ccccc1		inactive
CCN(CC)CCOc1ccc(C(O)(Cc2ccc(Cl)cc2)c2ccc(C)cc2)cc1 (stereo not given)		9.44 µM (active)
C=C/C=C/C=C/CCCCC	9.15% [at 19 µM] (inactive)	
O=C=NCc1cccc(CN=C=O)c1	2.53% [at 19 µM] (inactive)	
C/C=C/C(=O)Oc1c(CCCCCC(C)C)cc([N+](=O)[O-])cc1[N+](=O)[O-]		21.7 µM (active)
CCc1cccc(C)c1		inactive
